Screening data: PubChem BioAssay, several laboratories
PAFAH2 FP inh: PAFAH2 enzyme inhibitors, primary screen, biochemical, fluorescence polarization, human. recombinant PAFAH2, FP-rhodamine activity probe. inhibition, % at 3.39 µM. actives 0.99% (n = 340,000);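 active means inhibition above the mean over all tested compounds plus 3 SD, cut at about 30% in these data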;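 further: inhibitors block probe labeling of enzyme so polarization drops; 0% = enzyme with DMSO and 100% = wells lacking PAFAH2 protein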
ATG4B inh: ATG4B protease inhibitors, primary screen, biochemical, fluorescence, uHTS; Cysteine protease ATG4B (Homo sapiens), Q9Y4P1; ATG4B cleavage of LC3-PLA2, NBD-HPC fluorescence, 1 h; inhibition, % at 8.33 µM; actives 0.51% (n = 340,000); AID 504462, 2011; in the data active means inhibition above about 40%
Target sequence (Q9Y4P1 whole entry, looked up): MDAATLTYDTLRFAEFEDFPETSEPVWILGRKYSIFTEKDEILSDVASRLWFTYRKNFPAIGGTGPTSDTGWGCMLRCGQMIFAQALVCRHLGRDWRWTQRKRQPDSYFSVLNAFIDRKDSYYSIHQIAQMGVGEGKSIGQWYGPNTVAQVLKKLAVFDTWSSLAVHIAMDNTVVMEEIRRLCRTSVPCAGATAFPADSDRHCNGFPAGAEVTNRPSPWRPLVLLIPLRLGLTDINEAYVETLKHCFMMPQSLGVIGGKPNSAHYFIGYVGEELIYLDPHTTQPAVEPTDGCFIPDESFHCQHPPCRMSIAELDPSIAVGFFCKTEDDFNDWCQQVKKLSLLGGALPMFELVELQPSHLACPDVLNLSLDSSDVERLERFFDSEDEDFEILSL
PAFAH1B3 FP inh: PAFAH1B3 enzyme inhibitors, primary screen, biochemical, fluorescence polarization, human. inhibition, % at 3.39 µM. recombinant PAFAH1B3, FP-rhodamine probe. actives 0.28% (n = 340,000). Platelet-activating factor acetylhydrolase IB subunit alpha1 (Homo sapiens), Q15102. AID 492972, 2010;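 active means inhibition above the screen-wide average of all tested compounds plus 3 SD, cut at about 25% in these data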;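 further: 0% = enzyme with DMSO only and 100% = wells lacking PAFAH1B3 protein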
PAFAH1B2 inh: PAFAH1B2 enzyme inhibitors, primary screen, biochemical, fluorescence polarization, human. inhibition, % at 3.39 µM. recombinant PAFAH1B2, FP-rhodamine activity probe. Platelet-activating factor acetylhydrolase IB subunit alpha2 (Homo sapiens), P68402. actives 1.2% (n = 340,000);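 active means inhibition above the mean of all tested compounds plus 3 SD, cut at about 24% in these data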;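 further: 0% = enzyme with DMSO and 100% = wells lacking PAFAH1B2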
pPAFAH FP inh: pPAFAH enzyme inhibitors, primary screen, biochemical, fluorescence polarization, human | recombinant pPAFAH, FP-rhodamine probe fluorescence polarization | AID 463082, 2010 | inhibition, % at 3.39 µM | actives 1.5% (n = 330,000);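 active means inhibition above the mean inhibition across the screen plus 3 SD, cut at about 25% in these data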;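 further: inhibitors block binding of the rhodamine activity-based probe so polarization drops; 0% = enzyme with DMSO and 100% = wells lacking pPAFAH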
DAGLB inhibitor: DAGLB lipase inhibitors, primary screen, biochemical, fluorescence, HTS; Diacylglycerol lipase-beta (Homo sapiens), Q8NCG7; HEK293T DAGLB membrane lysate, EnzChek fluorogenic substrate; actives 0.059% (n = 340,000); inhibition, % at 5.17 µM; in the data active means inhibition above about 34%;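 further: 0% = enzyme with vehicle and 100% = wells lacking enzyme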
An asterisk follows results filed as active; · = no result shown. In the library only some 3% were active in any assay of this set; here they are far more common.

SMILES	PAFAH2 FP inh	ATG4B inh	PAFAH1B3 FP inh	PAFAH1B2 inh	pPAFAH FP inh	DAGLB inhibitor
Cc1ccc(S(=O)(=O)N(C)CC(=O)O/N=C(\N)c2cccnc2)cc1	3	6	5	7	0	-4
O=c1c2ccccc2nc2n1C(CSCc1ccc(Cl)cc1Cl)CS2 (stereo not drawn)	12	-9	10	39*	4	-9
CN1CCN(S(=O)(=O)c2ccc(Sc3nnc(-c4cccs4)n3-c3ccccc3)nc2)CC1	-1	-15	0	33*	4	-2
CCc1nnc(NC(=O)CCC(=O)N2CCN(c3cc(Cl)ccc3C)CC2)s1	2	-1	5	5	8	1
COc1cc(-c2csc(C)n2)ccc1O	5	11	-2	3	2	-1
O=C1CCCCc2cc(O)c(O)cc21	·	·	·	·	·	2
O=C(OCCOc1ccc(Br)cc1)c1ccc(Cl)nc1	2	-1	9	26*	1	-10
Cc1ncc(CSc2ccc(Cl)cc2)c(CO)c1O	1	1	6	27*	0	-1
CC(C)=CCN1CCNC(=O)C1CC(=O)NCc1nc(C)c(C)s1 (stereo not drawn)	3	-9	9	8	2	-3
O=S(=O)(NOCc1ccc(Cl)cc1)c1ccc(Cl)cc1	15	2	7	56*	29*	-6
O=C(Nc1ccc(-c2cnco2)cc1)c1ccc(Cl)cc1	·	-9	·	·	29*	·
COc1ccc(C)cc1S(=O)(=O)Nc1ccc(F)cc1	0	-4	-8	3	3	-2
O=C(NCc1cccnc1)/C(=C\c1ccc(-c2cccc(Cl)c2)o1)S(=O)(=O)c1ccccc1	4	-9	-8	-5	26*	5
COC1=CC(=O)c2ccccc2C1=O	10	-27	43*	15	0	0
N/C(=N\OC(=O)c1ccc([N+](=O)[O-])cc1)c1ccc(Br)cc1	-6	6	5	7	4	1
COc1ccc(C(=O)O)cc1S(=O)(=O)N1CCCc2ccccc21	-1	1	6	26*	3	-2
COc1cc(/C=C(\C#N)C(=O)NCCc2ccccc2)cc(OC)c1O	3	-2	8	6	2	-2
Cc1nc(N2CCNCC2)c2c3c(sc2n1)CCCC3	3	1	-3	-1	4	0
Cc1cc(NC(=O)c2coc(=O)c(Br)c2)ccc1C(C)C	·	-1	·	·	6	·
CC(Nn1cnnc1)c1cc(Cl)ccc1O (stereo not drawn)	4	-2	9	0	-4	-2
Cc1ccc(S(=O)(=O)N(C)C)cc1NC(=O)COC(=O)CSc1ccccc1	15	-10	6	18	28*	1
Cc1cc(OCC(=O)Nc2ccc(N3CCCC3)cc2)cc(C)c1Cl	6	16	0	-2	26*	9
CCN1C[C@@H]2[C@@H]3C(=O)N(Cc4ccccc4)C(=O)[C@@H]3[C@](CC)(C1=O)N2C(=O)c1ccccc1	1	-13	0	4	·	0
Cc1cc(NC(=O)C(C)SCC(=O)N(C)CC(=O)Nc2ccccc2Br)no1 (stereo not drawn)	-7	3	8	5	-2	2
COC(=O)[C@H]1C[C@H]2[C@@H]3CC[C@H]4C[C@@H](OC)CC[C@]4(C)[C@H]3CC[C@]2(C)[C@@]2(CCCO2)O1	-5	-1	4	3	4	-1
O=C(NCCN1C(=O)S/C(=C\c2cccs2)C1=O)[C@H](Cc1ccccc1)N1C(=O)c2ccccc2C1=O	·	·	·	·	-3	·
CCN(CC)c1cccc(OC2=NS(=O)(=O)c3ccccc32)c1	2	0	-3	-1	25*	1
CCn1c(SCC(N)=O)nc2c(c1=O)C1(CCCC1)Cc1ccccc1-2	7	15	-2	31*	5	-1
